From PubChem BioAssay AID1159580 (chemical genetic matrix, 2015)
Where “and” joins values, the source holds several entries; their conditions need not be identical. Identical values can stand only once. Hit rate of the full screen: of about 5,500 compounds, about 2,000 (36%) were called active. About 18% were inconclusive and are not listed. Rule as the data show it: active = normalized growth mostly below about 0.91 (no sharp cut-off); inconclusive = no clear call, values can overlap the other calls; inactive = mostly above about 0.92. Some of the results follow.

Assay: chemical genetic growth profiling, strain panel (AID 1159580);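 also: tested at 20 µM; growth read once vehicle control cultures reached saturation at 30 °C; 1 = growth at the plate median or of vehicle wells; lower values mean less growth of the strain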
Settings: S. cerevisiae deletion strains, growth OD

Measured: normalized growth

CC[C@H]1OC(=O)[C@H](C)[C@@H](O[C@H]2C[C@@](C)(OC)[C@@H](O)[C@H](C)O2)[C@H](C)[C@@H](O[C@@H]2O[C@H](C)C[C@H](N(C)C)[C@H]2O)[C@](C)(O)C[C@@H](C)[C@@H]2N[C@@H](COCCOC)O[C@H]([C@H]2C)[C@]1(C)O
inactive: locus YAL021C, strain ccr4, stronger effect = lower value 0.991 | locus YAL026C, strain drs2, stronger effect = lower value 0.993 | locus YAL030W, strain snc1, stronger effect = lower value 0.999 | locus YBL061C, strain skt5, stronger effect = lower value 0.982 | locus YBR009C, strain hhf1, stronger effect = lower value 0.995 | locus YBR021W, strain FUR4, stronger effect = lower value 1.01 | locus YBR023C, strain chs3, stronger effect = lower value 0.993 | locus YBR171W, strain sec66, stronger effect = lower value 0.977 | locus YBR229C, strain ROT2, stronger effect = lower value 1.01 | locus YBR231C, strain swc5, stronger effect = lower value 0.992 | locus YBR279W, strain paf1, stronger effect = lower value 0.998 | locus YCL011C, strain gbp2, stronger effect = lower value 0.99 | locus YCL016C, strain dcc1, stronger effect = lower value 0.985 | locus YCL029C, strain bik1, stronger effect = lower value 1.01 | locus YCL061C, strain MRC1, stronger effect = lower value 0.982 | locus YCL069W, strain vba3, stronger effect = lower value 0.988 | locus YCR088W, strain abp1, stronger effect = lower value 0.999 | locus YDL005C, strain med2, stronger effect = lower value 0.978 | locus YDL035C, strain GPR1, stronger effect = lower value 1.01 | locus YDL040C, strain nat1, stronger effect = lower value 0.996 | locus YDL074C, strain BRE1, stronger effect = lower value 1.01 | locus YDL101C, strain DUN1, stronger effect = lower value 1.05 | locus YDL185W, strain tfp1, stronger effect = lower value 1 | locus YDL192W, strain arf1, stronger effect = lower value 1.01 | locus YDR001C, strain nth1, stronger effect = lower value 0.995 | locus YDR069C, strain doa4, stronger effect = lower value 0.995 | locus YDR101C, strain arx1, stronger effect = lower value 0.984 | locus YDR137W, strain rgp1, stronger effect = lower value 1 | locus YDR159W, strain sac3, stronger effect = lower value 0.985 | locus YDR162C, strain NBP2, stronger effect = lower value 1 | locus YDR195W, strain ref2 0.966 | locus YDR297W, strain sur2, stronger effect = lower value 1 | locus YDR318W, strain mcm21, stronger effect = lower value 1.01 | locus YDR334W, strain swr1, stronger effect = lower value 0.986 | locus YDR335W, strain msn5, stronger effect = lower value 0.998 | locus YDR388W, stronger effect = lower value 1.01 | locus YDR392W, strain spt3, stronger effect = lower value 0.989 | locus YDR502C, strain sam2, stronger effect = lower value 0.997 | locus YEL003W, strain gim4, stronger effect = lower value 1 | locus YEL037C, strain rad23, stronger effect = lower value 0.997 | locus YEL061C, strain CIN8 (second series), stronger effect = lower value 0.998 | locus YEL061C, strain CIN8, stronger effect = lower value 1.01 | locus YER015W, strain faa2, stronger effect = lower value 1 | locus YER016W, strain bim1, stronger effect = lower value 0.987 | locus YER110C, stronger effect = lower value 1.01 | locus YER111C, strain swi4, stronger effect = lower value 0.991 | locus YER155C, strain BEM2 (second series), stronger effect = lower value 0.999 | locus YER155C, strain BEM2, stronger effect = lower value 1.01 | locus YER167W, strain BCK2, stronger effect = lower value 1 | locus YFR010W, strain ubp6, stronger effect = lower value 0.988 | locus YGL078C, strain dbp3, stronger effect = lower value 1.01 | locus YGL167C, strain pmr1, stronger effect = lower value 0.991 | locus YGL173C, strain kem1, stronger effect = lower value 0.984 | locus YGL227W, strain vid30, stronger effect = lower value 0.99 | locus YGL240W, strain doc1, stronger effect = lower value 0.989 | locus YGL248W, strain PDE1, stronger effect = lower value 1.02 | locus YGL253W, strain hxk2, stronger effect = lower value 0.998 | locus YGR135W, strain pre9, stronger effect = lower value 1.04 | locus YGR252W, strain gcn5, stronger effect = lower value 0.991 | locus YHR013C, strain ard1, stronger effect = lower value 0.952 | locus YHR027C, strain rpn1, stronger effect = lower value 0.983 | locus YHR030C, strain SLT2, stronger effect = lower value 1 and 1.04 | locus YHR079C, strain IRE1 (second series), stronger effect = lower value 1.01 | locus YHR079C, strain IRE1, stronger effect = lower value 1.03 | locus YHR094C, strain hxt1, stronger effect = lower value 1.01 | locus YHR129C, strain ARP1, stronger effect = lower value 1.01 | locus YHR142W, strain chs7, stronger effect = lower value 0.997 | locus YHR200W, strain rpn10, stronger effect = lower value 1.01 | locus YIL066C, strain RNR3, stronger effect = lower value 1.01 | locus YIL073C, strain SPO22, stronger effect = lower value 1.06 | locus YIL125W, strain kgd1, stronger effect = lower value 1 | locus YIR030C, strain dcg1, stronger effect = lower value 1.02 | locus YJL092W, strain hpr5, stronger effect = lower value 0.991 | locus YJL095W, strain BCK1 (second series), stronger effect = lower value 0.982 | locus YJL095W, strain BCK1, stronger effect = lower value 1.06 and 1 | locus YJL115W, strain asf1, stronger effect = lower value 0.995 | locus YJL129C, strain trk1, stronger effect = lower value 1.01 | locus YJL134W, strain LCB3, stronger effect = lower value 1.01 | locus YJL154C, strain vps35, stronger effect = lower value 0.993 | locus YJL164C, strain tpk1, stronger effect = lower value 1 | locus YJL166W, strain qcr8, stronger effect = lower value 0.993 | locus YJL168C, strain set2, stronger effect = lower value 1 | locus YJL187C, strain SWE1 (second series), stronger effect = lower value 1.05 | locus YJL187C, strain SWE1, stronger effect = lower value 0.991 | locus YJR043C, strain POL32, stronger effect = lower value 0.989 | locus YJR066W, strain TOR1, stronger effect = lower value 0.982
